Measured values as given in PubChem BioAssay (Tox21).
Unmarked numbers belong to inactive results. Calls come from the whole dose curve.

target: Muscarinic acetylcholine receptor M1 (Homo sapiens) (UniProt P11229); test: Cholinergic receptor muscarinic 1 (CHRM1) small molecule agonists, cell-based qHTS assay (AID 1963589); settings: CHRM1-CHO cells, agonist mode, calcium flux fluorescence; series mostly up to 76.8 µM; activation: at the top concentration; note: nearly all actives have a fitted effect of over 35% in size
Sequence (P11229 whole entry, looked up): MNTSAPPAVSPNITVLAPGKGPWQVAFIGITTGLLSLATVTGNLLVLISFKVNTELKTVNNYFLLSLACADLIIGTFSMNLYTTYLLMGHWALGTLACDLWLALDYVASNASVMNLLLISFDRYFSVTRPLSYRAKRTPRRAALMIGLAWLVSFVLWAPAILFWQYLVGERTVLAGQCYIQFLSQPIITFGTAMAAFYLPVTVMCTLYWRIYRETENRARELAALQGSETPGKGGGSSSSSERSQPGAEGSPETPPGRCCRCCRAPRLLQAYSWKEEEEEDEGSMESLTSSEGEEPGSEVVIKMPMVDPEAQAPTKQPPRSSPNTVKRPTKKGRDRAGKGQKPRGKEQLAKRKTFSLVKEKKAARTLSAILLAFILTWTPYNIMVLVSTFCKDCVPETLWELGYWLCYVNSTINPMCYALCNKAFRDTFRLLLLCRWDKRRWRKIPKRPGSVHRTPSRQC
Source text: National Center for Advancing Translational Sciences [NCATS]
Division of Preclinical Innovation [DPI]
U.S. Environmental Protection Agency [EPA]
National Institutes of Environmental Health Sciences [NIEHS]
National Toxicology Program [NTP]
U.S. Food and Drug Administration [FDA]
The CHRM1 is a muscarinic receptor. This receptor plays a crucial role in learning and memory processes and has long been identified as a promising therapeutic target for the improvement of cognitive decline in Alzheimer's disease (AD). The CHRM1-CHO cell line stably expressing human muscarinic acetylcholine receptor M1 (CHRM1) can be used for screening agonists and antagonists of interactions between CHRM1 and its ligands. The CHRM1-CHO Calcium Flux Assay is a homogeneous fluorescence-based assay for detecting the intracellular calcium level using FDSS kinetic plate reader system.
CHRM1-CHO cells were dispensed at 1000 cells/3uL/well in 1536-well black-clear bottom plates using a Multidrop Dispenser. After the assay plates were incubated at a 37 C/5% CO2 incubator for 18 h, 3 uL of Dye Loading Buffer was transferred to the assay plate by a Flying Reagent Dispenser. The assay plates were incubated at 37 C for 1h. For agonist mode, 23 nL of compounds dissolved in DMSO, positive controls or DMSO only was transferred to the assay plate by a pin tool. […] Each test compound was measured at 15 concentrations in three independent runs.
% is set by controls: 0 for no effect and ±100 for the full control effect.

| Compound | activation |
| --- | --- |
| Nc1ccc(Cl)cc1[N+](=O)[O-] | -0.739% |
| COc1ccccc1N1CCN(CCCNc2cc(=O)n(C)c(=O)n2C)CC1 | -0.437% [at 35.3 µM] |
| CCOC(=O)C(Br)c1ccccc1 (stereo not given) | -0.608% |
| CCCCCCCCCOC(=O)c1ccccc1C(=O)OCCCCCCCCC | -0.651% |
| CCNc1nc(NC(C)(C)C)nc(OC)n1 | 0.493% |
| CC(C)(O)c1ccccc1 | -0.0104% |
| C[n+]1cc2c3c(ccc2c2ccc4cc5c(cc4c21)OCO5)OCO3 | 0.0411% [at 15.8 µM] |
| CCC(C)(CCC(C)C)C(=O)[O][Sn]([CH3])([CH3])[O]C(=O)C(C)(CC)CCC(C)C (stereo not given) | 1.32% |
| O=[N+]([O-])c1cccc(I)c1 | -0.969% |
| CCN(CC)CCSC(=O)C(c1ccccc1)c1ccccc1 | -0.063% [at 35.3 µM] |
| CNC(=O)c1cc(Oc2ccc(NC(=O)Nc3ccc(Cl)c(C(F)(F)F)c3)cc2)ccn1 | 0.137% [at 35.3 µM] |
| Clc1cccnc1 | 0.0295% |
| Cc1cccc([N+](=O)[O-])c1C(=O)O | -0.314% |
| CC/C=C\CC/C=C/C(OCC)OCC | -0.488% |
| CN1CCN(Cc2cc(-c3ccc4[nH]c(=O)oc4c3)co2)[C@@H](c2ccc(F)cc2)C1 | 1.74% |
| NC(Cc1ccc(Cl)cc1)C(=O)O (stereo not given) | -0.299% [at 0.29 µM] |
| CSSc1ccoc1C | 0.138% |
| C1=CCCC1 | -0.0008% |
| CC(=O)OC1CCCCC1C(C)(C)C (stereo not given) | 0.0972% |
| BrC(Br)C(Br)Br | -1.19% |

| Compound | activation |
| --- | --- |
| Cc1ccc(N)nc1 | 0.146% |
| CCCC(=O)O[C@]1(C(=O)CC)CC[C@H]2[C@@H]3CCC4=CC(=O)CC[C@]4(C)[C@H]3[C@@H](O)C[C@@]21C | -0.004% [at 35.3 µM] |
| CCc1ccc(CC)cc1 | 0.572% |
| COc1ccc(Nc2ccc(OC)cc2)cc1 | -0.398% |
| CCN1CCN(c2cc(-c3ccc(F)cc3)c3c(n2)CCCCCC3)CC1 | 2.2% [at 15.8 µM] |
| CSc1nc(NC2CC2)nc(NC(C)(C)C)n1 | 5.69% |
| CCCCCCn1c(=O)c2c(ncn2C)n(C)c1=O | 0.0055% [at 35.3 µM] |
| CCCCC(CC)CN1C(=O)C2C3C=CC(C3)C2C1=O (stereo not given) | 0.174% |
| O=C(O)c1cc(N=Nc2ccc([N+](=O)[O-])cc2)ccc1O | 1.18% |
| O=C1OC(=O)C2C3C=CC(C3)C12 (stereo not given) | -0.265% |
| CC1(N)CCC(C(C)(C)N)CC1 (stereo not given) | -1.25% |
| CCCCCCCCCCc1ccccc1 | 0.265% |
| CCOCCn1c(C2CCN(CCc3ccc(C(C)(C)C(=O)O)cc3)CC2)nc2ccccc21 | 0.286% [at 35.3 µM] |
| O=C1c2ccccc2C(=O)C1c1ccc(Br)cc1 | -0.382% [at 35.3 µM] |
| CC(C)c1ccc2sc3ccccc3c(=O)c2c1 | -0.0694% |
| Cc1ccc(C(=O)Oc2ccc(C(O)CNC(C)(C)C)cc2OC(=O)c2ccc(C)cc2)cc1 (stereo not given) | 9.67% [at 35.3 µM] |
| O=C1c2ccccc2S(=O)(=O)N1CCCCN1CCN(c2ncccn2)CC1 | -0.339% [at 35.3 µM] |
| O=C1Nc2cc(Cl)ccc2Oc2ccccc21 | 4.56% [at 35.3 µM] |
| CN=C(NC#N)NCCSCc1csc(N=C(N)N)n1 | -1.06% [at 35.3 µM] |
| N#C[C@@H]1CC(F)(F)CN1C(=O)CNC1CC2CCC(C1)N2c1ncccn1 (stereo not given in full) | 1.94% |
